The record followed here is the supplement of paper PMC6555819.

In the experiment the test system is VDR:RXRa (NR concentration 270 nM, RXRa partner concentration 90 nM). The experiment in a line: PBM binding z-score (relative to random genomic background probes); higher = stronger binding; sequences stand for … in GC…GCGATTGACAGCGTAGAATGAAGG
As for the experimental part: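 Protein-binding microarray (Agilent 4x180K custom design, double-stranded 60-nt probes: 5' GC cap, 34-nt variable region, 24-nt constant primer region; full probe sequence given). Purified or IVT nuclear receptor:RXRα heterodimers (3:1 NR:RXRα, mostly 270:90 nM) or homodimers were incubated for 1 h in PBS with 2% milk and no ligand, then detected with Alexa488 antibodies. Fluorescence from o1-orientation probes (~5 replicates averaged) was converted to z-scores against 500 random hg19 background probes. Variable regions are seed direct-repeat (DR0–DR5) sites, all their single-nucleotide variants and half-site ablations.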
In the case of ACTATTAGTTGACTTAGGGCTACCGATACGACGC, the PBM binding z-score was -0.0525.

For the sequence ACTTACGGGTCAATGAGGTTATAGCACGCGTATA, the PBM binding z-score is 7.74.

Take CCTAGTTGGACAAGGTCACACACGCTATAGGTAC: the PBM binding z-score stood at 4.08.

As to CTGGAAAGGTCGGTTGAGGTGAGTATACGGATAA, the PBM binding z-score was determined as 2.15.

As to ATCTCTAGGTAACCAAGTTCAGTGATTGCCGAAC, the PBM binding z-score was found to be 4.17.

As to ATATGTATGTTACATCCGGGTCATTCAGGCTATG, the PBM binding z-score turned out to be 3.02.

GGAGCGAGGGCAAAGTTGATAGCATCTGTCGACG displayed a PBM binding z-score of 0.834.

For the sequence AATACAGGCTCATCGTAGGCCAGAGTACGCACAG, the PBM binding z-score was -0.438.

ATCTCTAGGTAACCAAGTTCAGTTAATGCCGAAC: the PBM binding z-score stood at 4.33.

In turn, CAAACTAGGTCAAGGTCAAAGCCGGTTTGTGCCA had a PBM binding z-score of 4.95.

As for TAGCCTAGGTCATTCAGGGGCCGGTATAGAAAGC, the PBM binding z-score amounted to 2.63.

In the case of GGAACGATGGCAAGTTGATAGCAGAGTTTGATGG, the PBM binding z-score is -0.469.

CCTTCTGGGCCAAAAAGGTCATTGATGCCGATAA came in with a PBM binding z-score of 4.86.

ATCTCTAGGTAAGACTCAGTTCGGTGAAGAACGC showed a PBM binding z-score of 0.216.

As for TCGAGGAGGTTAGGGGCATTCAGAATGGCGTCGA, the PBM binding z-score turned out to be 1.03.

For the sequence ATCCCTAGGTAACCAAGTTCAGTGAATGCCGAAC, the PBM binding z-score stood at 4.31.

In turn, TCTACTAGTTGATTAGGGCAACCGAAACAGCGGA showed a PBM binding z-score of 0.208.

On to CAAACTAGGTCAAAGGGCAAAGTCGAGCCAACCA, for which the PBM binding z-score was determined as 3.83.

ATCGAAAAGTCGTGAGGTGAGTATACAGAAAGGC: the PBM binding z-score is -0.173.

For the sequence CCGACTGGGGCAAAGATTACCATACTCAGTACGA, the PBM binding z-score was -0.618.

Turning to CGAACTAGGTCTAGGACAGTGAATCTCCGCACGC, the PBM binding z-score is -0.692.

Regarding ATCTCTAGGAAAAAGTTCAGTGAATCCCGAGGAT, the PBM binding z-score amounted to 0.44.

TGTCAAAGTTCAATGGTAACGTAAGTATCCACAC: the PBM binding z-score was found to be 3.81.

In turn, ATATGTAGGTTTTCGGGTCATTCAGTTTGCGCAT gave a PBM binding z-score of 5.07.

Sequence CTACCACGGTGAACAAGGTCGTTGATTACTATTC gave a PBM binding z-score of 3.47.

ACTAGCAGGCCAAGGGTAACTCAAGATTAGTCCG: the PBM binding z-score was -0.166.

In turn, TAGCCTAGGTCAGATCTGGCCAGTATACGCTATA yielded a PBM binding z-score of 0.166.

Consider ACAGACTGGTGAGTGAAGGTAACTCAGCTGGACG, for which the PBM binding z-score was -0.365.

The sequence CCTATTAGTTCACCATAAGGGCAACCGAAGCTCG returned a PBM binding z-score of 2.6.

Turning to TCTGCTAGGTCAGTTGGTCAGATAACGAGCTGCC, the PBM binding z-score is 0.238.

Regarding ATCTCTAGGTAAAAGTTCAGTTAATCCCGAGGAT, the PBM binding z-score amounted to 1.44.

Take ACAGACAGGTGAGTCAAGGTAACTCAGCTGGACG: the PBM binding z-score was -0.187.

Sequence CCAGACAGGTCAGAAGGTAACTCAGCCTCGATTA had a PBM binding z-score of 1.44.

Regarding ACAGACAGGTGTTGAAGGTAACTCAGGCTATCAT, the PBM binding z-score is -0.203.

Sequence GCGTCTGGGGCATCAGCAGGTTACCATAACTTAA showed a PBM binding z-score of -0.165.

With AGAATGAGGTTATACGTAGATGAGGGAAGAAAGT, the PBM binding z-score was found to be 1.53.

Sequence CCTACTGGGCCAAGGTAATTGATCAGTCAAAGCA showed a PBM binding z-score of -0.552.

In turn, ACTATTAGTTGACTTATGGCAACCGATACGACGC returned a PBM binding z-score of 0.458.

TAGCCTAGGTTATTGGGCCAGTATAGTACGCATC had a PBM binding z-score of -0.034.

Take TCTGCTAGGTCAACGATGGTCCGCTAATCTGCTA: the PBM binding z-score turned out to be 1.14.
